In one experiment the target is T1, SmpO408 (Staphylococcus aureus M0408).
T1 chain: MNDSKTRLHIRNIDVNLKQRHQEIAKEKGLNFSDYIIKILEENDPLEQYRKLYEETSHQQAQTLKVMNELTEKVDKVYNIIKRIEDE
Nature of the experiment: SPR (ReDCaT); 300 mM NaCl; 10 mM HEPES, 3 mM EDTA, 0.05% Tween 20, NaCl 150 mM (SmpO49 screens), 300 mM (SmpO45, SmpO408, SmpOUNa screens) or 250 mM (Table S4); pH and temperature not stated; protein 1 uM; high values mean tight binding. Particulars: protein: recombinant; tags: His6-TEV, cleaved; chain copies: 4. Summed up: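 Tag-cleaved protein, expressed in E. coli BL21(DE3)pLysS and purified by nickel-affinity and size-exclusion chromatography, was screened on a Biacore T200 SA chip by reusable DNA capture. OriT oligonucleotides were captured at 1 μM on Fc2, with a control linker on Fc1. Protein at 1 μM was injected at 30 μl/min (60 s contact, 60 s dissociation) in 10 mM HEPES, 300 mM NaCl, 3 mM EDTA, 0.05% Tween 20. DNA binding is reported as %Rmax.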

In another experiment the target is T2, SmpOSep (Staphylococcus epidermidis VCU120).
T2 chain: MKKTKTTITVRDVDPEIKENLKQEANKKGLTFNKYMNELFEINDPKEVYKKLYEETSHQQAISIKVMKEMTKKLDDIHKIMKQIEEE
Put plainly: SPR (ReDCaT); 250 mM NaCl; 10 mM HEPES, 3 mM EDTA, 0.05% Tween 20, NaCl 150 mM (SmpO49 screens), 300 mM (SmpO45, SmpO408, SmpOUNa screens) or 250 mM (Table S4); pH and temperature not stated; protein 1 uM; high values mean tight binding. Particulars: protein: recombinant; tags: His6-TEV, cleaved; chain copies: 4.

B1: ossA408-15 (dsDNA)
DNA 1: TTATAGGCGCCTAAAA
DNA 2: TTTTAGGCGCCTATAA
For B1, the binding signal with SmpO408 turned out to be 63 ± 1.28 %Rmax.

B2: ossA408-4 (dsDNA)
DNA 1: TTAAAGGCGCCTAATA
DNA 2: TATTAGGCGCCTTTAA
On to B2, for which, in the experiment with SmpO408, the binding signal amounted to 69 ± 1.82 %Rmax.

B3: ossA408-13 (dsDNA)
DNA 1: TTATAGGCGCCTTATA
DNA 2: TATAAGGCGCCTATAA
Turning to B3, the binding signal with SmpO408 was 63.9 ± 1.66 %Rmax.

B4: ossA408 C11G (dsDNA)
DNA 1: TTATAGGCGCGTAATA
DNA 2: TATTACGCGCCTATAA
B4: the binding signal with SmpO408 amounted to 34.5 ± 1.85 %Rmax.

B5: ossA408-12 (dsDNA)
DNA 1: TTATAGGCGCCAAATA
DNA 2: TATTTGGCGCCTATAA
As for B5, the binding signal with SmpO408 is 68.3 ± 1.07 %Rmax.

B6: ossA408 G6C (dsDNA)
DNA 1: TTATACGCGCCTAATA
DNA 2: TATTAGGCGCGTATAA
On to B6, for which the binding signal in the experiment with SmpO408 is 35.5 ± 2.44 %Rmax.

B7: ossBSep (dsDNA)
DNA 1: TAAATGTATGCATATT
DNA 2: AATATGCATACATTTA
B7: the binding signal in the experiment with SmpOSep was 16.5 %Rmax.

B8: ossB49 (dsDNA)
DNA 1: CCGATGATAGCAAATT
DNA 2: AATTTGCTATCATCGG
As for B8, the binding signal with SmpOSep stood at 0.6 %Rmax.

B9: ossA408-16 (dsDNA)
DNA 1: TTATAGGCGCCTAATT
DNA 2: AATTAGGCGCCTATAA
B9: the binding signal in the experiment with SmpO408 amounted to 65.1 ± 0.98 %Rmax.

B10: ossA408-10 (dsDNA)
DNA 1: TTATAGGCGGCTAATA
DNA 2: TATTAGCCGCCTATAA
B10: in the experiment with SmpO408, the binding signal was 48.1 ± 2.02 %Rmax.

B11: ossA408-5 (dsDNA)
DNA 1: TTATTGGCGCCTAATA
DNA 2: TATTAGGCGCCAATAA
With B11, the binding signal in the experiment with SmpO408 turned out to be 67.9 ± 1.54 %Rmax.

B12: ossA408-7 (dsDNA)
DNA 1: TTATAGCCGCCTAATA
DNA 2: TATTAGGCGGCTATAA
As for B12, the binding signal with SmpO408 came to 49.8 ± 2.35 %Rmax.

B13: ossA408-9 (dsDNA)
DNA 1: TTATAGGCCCCTAATA
DNA 2: TATTAGGGGCCTATAA
With B13, the binding signal with SmpO408 amounted to 6.86 ± 1.04 %Rmax.

B14: ossA408-3 (dsDNA)
DNA 1: TTTTAGGCGCCTAATA
DNA 2: TATTAGGCGCCTAAAA
Regarding B14, the binding signal with SmpO408 is 64.4 ± 1.7 %Rmax.

B15: ossA408-8 (dsDNA)
DNA 1: TTATAGGGGCCTAATA
DNA 2: TATTAGGCCCCTATAA
Take B15: the binding signal with SmpO408 amounted to 7.62 ± 1.09 %Rmax.

B16: ossA408-1 (dsDNA)
DNA 1: ATATAGGCGCCTAATA
DNA 2: TATTAGGCGCCTATAT
For the molecule B16, the binding signal with SmpO408 was 67.4 ± 2.06 %Rmax.

B17: ossASep (dsDNA)
DNA 1: TTTGCATACATTTAAA
DNA 2: TTAAATGTATGCAAA
On to B17, for which the binding signal in the experiment with SmpOSep stood at 18.8 %Rmax.

B18: OT408 For/Rev_18 (dsDNA)
DNA 1: TAATAGGTGGCAAATTTCCCTTATGCTCTT
DNA 2: AAGAGCATAAGGGAAATTTGCCACCTATTA
As to B18, in the experiment with SmpO408, the binding signal is 60.1 %Rmax.

B19: ossA408-14 (dsDNA)
DNA 1: TTATAGGCGCCTATTA
DNA 2: TAATAGGCGCCTATAA
As for B19, the binding signal with SmpO408 was 63 ± 0.997 %Rmax.

B20: ossA408-2 (dsDNA)
DNA 1: TAATAGGCGCCTAATA
DNA 2: TATTAGGCGCCTATTA
As for B20, the binding signal with SmpO408 worked out at 65.7 ± 2.04 %Rmax.

The record behind these values is article PMC8136818, “Evolving origin-of-transfer sequences on staphylococcal conjugative and mobilizable plasmids—who’s mimicking whom?”.
